Test results published in PubChem BioAssay (EPA / NIEHS).
The source made the active and inactive calls. Rule for the calls: active = hit-call score of the fitted dose curve at least 0.9, where 1 is the maximum; inactive = score below 0.9.

Key:
[1] = read-out: Monokine induced gamma interferon (MIG), CXCL9 (gene 4283); experiment: BSK_hDFCGF_MIG: BioMAP Diversity Plus: hDFCGF Assay for Monokine induced gamma interferon (MIG) Biomarker Activity (AID 2283063); settings: primary human foreskin fibroblasts; actives raise or lower the signal
Method in brief: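 ELISA read-out of MIG from primary human dermal fibroblasts 24 h post-dosing. Gain or loss of signal fitted bidirectionally, DMSO as baseline.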

[2] = read-out: Matrix Metallopeptidase 1 (MMP1), MMP1 (gene 4312); experiment: BSK_hDFCGF_MMP1: BioMAP Diversity Plus: hDFCGF Assay for Matrix Metallopeptidase 1 (MMP1) Biomarker Activity (AID 2283064); settings: primary human foreskin fibroblasts; actives raise or lower the signal
Method in brief: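 hDFCGF primary fibroblasts (human foreskin); chemical added; 24 h; MMP1 by ELISA; bidirectional fit vs DMSO.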

[3] = read-out: Vascular cell adhesion molecule 1 (VCAM1), VCAM1 (gene 7412); experiment: BSK_hDFCGF_VCAM1: BioMAP Diversity Plus: hDFCGF Assay for Vascular cell adhesion molecule 1 (VCAM1) Biomarker Activity (AID 2283065); settings: primary human foreskin fibroblasts; actives raise or lower the signal;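 for AC50: VCAM-1 protein level quantified by ELISA after 24 h chemical exposure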
Method in brief: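 Primary human foreskin fibroblasts (hDFCGF system) were dosed with chemical and VCAM-1 was measured by ELISA 24 h later. Bidirectional curve fitting used DMSO as negative control and activity baseline.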

[4] = read-out: Plasminogen activator inhibitor-1 (PAI1), SERPINE1 (gene 5054); experiment: BSK_hDFCGF_PAI1: BioMAP Diversity Plus: hDFCGF Assay for Plasminogen activator inhibitor-1 (PAI1) Biomarker Activity (AID 2283066); settings: primary human foreskin fibroblasts; actives raise or lower the signal
Method in brief: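 Human foreskin fibroblasts in the hDFCGF system were dosed with compound for 24 h; PAI-1 was quantified by ELISA. Bidirectional curve fitting used DMSO as negative control and baseline.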

[5] = read-out: Intercellular Adhesion Molecule 1 (ICAM1), ICAM1 (gene 3383); experiment: BSK_KF3CT_ICAM1: BioMAP Diversity Plus: KF3CT Assay for Intercellular Adhesion Molecule 1 (ICAM1) Biomarker Activity (AID 2283067); settings: primary human keratinocytes with fibroblasts; actives raise or lower the signal
Method in brief: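 Human keratinocyte plus foreskin fibroblast primary co-culture was exposed to chemical for 24 h. ICAM-1 was then quantified by ELISA, and the data were fit bidirectionally against DMSO as the negative control and baseline.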

[6] = read-out: Interferon-gamma inducible Protein 10 (IP10), CXCL10 (gene 3627); experiment: BSK_KF3CT_IP10: BioMAP Diversity Plus: KF3CT Assay for Interferon-gamma inducible Protein 10 (IP10) Biomarker Activity (AID 2283068); settings: primary human keratinocytes with fibroblasts; actives raise or lower the signal
Method in brief: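 Human keratinocyte plus foreskin fibroblast primary co-culture exposed to test chemical for 24 h; IP-10 measured by ELISA. Concentration-response fitted bidirectionally against DMSO control as baseline.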

[7] = BSK_KF3CT_SRB: Viability Assessment in the BioMAP Diversity Plus: KF3CT Assay (AID 2283069); settings: primary human keratinocytes with fibroblasts;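 note: total protein by sulforhodamine B staining as a cytotoxicity measure; read 24 h after compound addition; fitted for both signal gain and loss against DMSO baseline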
Method in brief: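 Keratinocytes co-cultured with foreskin fibroblasts (human primary); chemical added, 24 h; fix 10% TCA, stain 0.1% SRB, A560. Bidirectional fit vs DMSO.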

[8] = read-out: Interleukin-1 alpha (IL1a), IL1A (gene 3552); experiment: BSK_KF3CT_IL1a: BioMAP Diversity Plus: KF3CT Assay for Interleukin-1 alpha (IL1a) Biomarker Activity (AID 2283070); settings: primary human keratinocytes with fibroblasts; actives raise or lower the signal
Method in brief: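 Chemicals were dosed onto co-cultured human keratinocytes and foreskin fibroblasts, IL-1a was quantified by ELISA at 24 h, and activity was fitted in both directions relative to DMSO controls.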

[9] = read-out: TIMP metallopeptidase inhibitor 2 (TIMP2), TIMP2 (gene 7077); experiment: BSK_KF3CT_TIMP2: BioMAP Diversity Plus: KF3CT Assay for TIMP metallopeptidase inhibitor 2 (TIMP2) Biomarker Activity (AID 2283071); settings: primary human keratinocytes with fibroblasts; actives raise or lower the signal
Method in brief: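 Human primary keratinocyte/foreskin fibroblast co-culture dosed with chemical and sampled at 24 h. TIMP-2 levels quantified by ELISA; bidirectional fitting against DMSO negative control as baseline.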

[10] = read-out: Transforming growth factor beta 1 (TGFb1), TGFB1 (gene 7040); experiment: BSK_KF3CT_TGFb1: BioMAP Diversity Plus: KF3CT Assay for Transforming growth factor beta 1 (TGFb1) Biomarker Activity (AID 2283072); settings: primary human keratinocytes with fibroblasts; actives raise or lower the signal
Method in brief: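 Human keratinocyte plus foreskin fibroblast primary co-culture, dosed with chemical for 24 h. TGF-b1 quantified by ELISA. Activity fitted bidirectionally against DMSO negative control as baseline.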

Measured: AC50

O=C(NS(=O)(=O)/C=C/c1ccccc1)c1ccc(F)cc1Cl
active: [9] 20 µM
inactive: all other assays above

CCCC(=O)OCC
inactive: all assays above

CN(C)c1ccc(Cc2ccc(N(C)C)cc2)cc1
active: [2] 20 µM
inactive: all other assays above

CCn1nc(Cc2ccccc2)cc1C1CCN(C[C@H]2C[C@H](N(C)[C@@H](C(=O)O)C(C)C)C[C@@H]2c2cccc(F)c2)CC1
inactive: all assays above

O=C(O)CC(O)C(=O)O (stereo unspecified)
inactive: all assays above

O=C(OC[C@H]1O[C@@H](OC(=O)c2cc(O)c(O)c(OC(=O)c3cc(O)c(O)c(O)c3)c2)[C@H](OC(=O)c2cc(O)c(O)c(OC(=O)c3cc(O)c(O)c(O)c3)c2)[C@@H](OC(=O)c2cc(O)c(O)c(OC(=O)c3cc(O)c(O)c(O)c3)c2)[C@@H]1OC(=O)c1cc(O)c(O)c(OC(=O)c2cc(O)c(O)c(O)c2)c1)c1cc(O)c(O)c(OC(=O)c2cc(O)c(O)c(O)c2)c1
inactive: [7]
active: [1] 2.12 µM | [2] 1.86 µM | [3] 3.31 µM | [4] 6.1 µM | [5] 4.39 µM | [6] 4.98 µM | [8] 6.1 µM | [9] 2.92 µM | [10] 3.09 µM

C[C@](N)(Cc1ccc(O)c(O)c1)C(=O)O
active: [1] 20 µM | [3] 20 µM
not listed: [9]
inactive: all other assays above

Cn1c(=O)cc(Oc2ccc(F)cc2F)c2cnc(NCC(C)(C)O)nc21
active: [2] 1.12 µM | [3] 0.92 µM
inactive: all other assays above

Cc1ccc(C)c(O)c1
inactive: all assays above

Cc1ccc(O)cc1
inactive: all assays above

C=CC(=C)CCC=C(C)C
inactive: all assays above

COc1ccc2sc(C(=O)Nc3nnn[nH]3)c(OC(C)C)c2c1
active: [1] 15.5 µM | [2] 13.9 µM | [3] 12.2 µM | [4] 6.57 µM | [5] 24 µM | [6] 25.4 µM | [7] 26.1 µM | [8] 19.9 µM | [9] 19.9 µM | [10] 19.9 µM

CC(C)=CCCC(C)=CC=O
inactive: all assays above

COc1ccc(-n2nc(C(F)F)cc2-c2ccc(S(C)=O)cc2)cc1 (stereo unspecified)
inactive: all assays above

CNCc1ccc(NC(=O)c2c[nH]c3c2C(=O)CCC3)cc1
inactive: all assays above

CCC(C)(C)C(=O)O[C@H]1C[C@@H](C)C=C2C=C[C@H](C)[C@H](CC[C@@H]3C[C@@H](O)CC(=O)O3)[C@H]21
active: [3] 33.9 µM | [4] 23.4 µM | [5] 31.2 µM | [6] 34.3 µM | [7] 34.8 µM | [8] 34.9 µM | [9] 30.8 µM | [10] 31.4 µM
inactive: [1]

O=C1CCCCCN1
inactive: all assays above

CC1=CC(=O)CC(C)(C)C1
inactive: all assays above

COCCOc1cc2cc(C(=O)NC3CCN(C(C)C)CC3)n(CC(=O)Nc3ccc(Cl)cn3)c2cn1
inactive: all assays above

O=c1n(CC2CO2)c(=O)n(CC2CO2)c(=O)n1CC1CO1 (stereo unspecified)
active: [1] 15.5 µM | [3] 11.6 µM | [4] 22 µM
not listed: [2]
inactive: all other assays above

CCOCCO
not listed: [3]
inactive: all other assays above

Cc1[nH]cnc1C[C@H]1CCc2c(C)c3ccccc3n2C1=O
inactive: all assays above
